Test results as given in the supplement of paper PMC10849652.
Of roughly 7,900 targets only a part is listed; those with a hit were picked by preference. About 0.6% of all pairs of compound and target were hits.

What was measured:
Test in all cases: log2 fold change, soluble protein after heating vs DMSO (PISA); higher = thermal stabilisation; K562 cells, 10 uM, 30 min; active = over 0.2 and 3.5 SD of the protein, either way, in both replicates (recomputed)
[1] = compound: C#Cc1cccc(Nc2ncnc3cc(OCCOC)c(OCCOC)cc23)c1 [erlotinib]
Procedure, shortened: (§1)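 Thermal stability values are relative to control samples and come from duplicates. They are expressed as log2 fold changes. For measurement, K562 cells (2×10^6 cells/mL) received 10 μM compound for 30 min, and aliquots were heated for 3 min over 48°C-58°C, pooled, and extracted at 4°C in PBS with 0.5% NP-40. Soluble protein, the supernatant after 21,000xg for 90 min, was quantified by TMTpro 16plex LC-MS/MS with equalised channel sums.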

[2] = compound: C/C(=N\NC(=O)C1=CC(=CC=C1)S(=O)(=O)N2CCOCC2)/C3=C(C=CC(=C3)Cl)O
Procedure, shortened: as §1

[3] = compound: C1=CC(=C(C=C1Cl)C2=NC3=NC=CN=C3C(=N2)NC4=CC=NC=C4)F
Procedure, shortened: as §1

[4] = compound: C1=CC(=CC=C1C2=NC3=C(N2)C=C(C=C3)C(=O)N)OC4=CC=C(C=C4)Cl
Procedure, shortened: as §1

[5] = compound: C1=CC2=C(C=CC(=C2)/C=C\3/C(=O)NC(=NCC4=CC=CS4)S3)N=C1
Procedure, shortened: as §1

[6] = compound: C1=CC2=NC=CN=C2C=C1/C=C/3\C(=O)NC(=O)S3
Procedure, shortened: as §1

[7] = compound: C1=CC=C(C=C1)C2=NC(=C(N2)C3=CC=NC=C3)C4=CC(=C(C=C4)Cl)O
Procedure, shortened: as §1

[8] = compound: C1=CC=C2C(=C1)C3=NNC4=CC=CC(=C43)C2=O
Procedure, shortened: as §1

[9] = compound: C1CCN(C1)C(=O)NC2=CC=CC(=C2)NC3=NC=C(C(=N3)NCCC4=CN=CN4)Br
Procedure, shortened: as §1

[10] = compound: C1CN(CCC1(CC2=CC=C(C=C2)Cl)N)C3=NC=NC4=C3C=CN4
Procedure, shortened: as §1

[11] = compound: C1COCCN1CCN2C3=CC=CC=C3N=C2NC(=O)C4=CC(=CC=C4)[N+](=O)[O-] [IRAK-1-4 Inhibitor I]
Procedure, shortened: as §1

[12] = compound: C=CC(=O)N1CCC[C@@H](n2nc(-c3ccc(Oc4ccccc4)cc3)c3c(N)ncnc32)C1 [ibrutinib]
Procedure, shortened: as §1

[13] = compound: CC(=O)c1cnc2ccc(-c3cc(Cl)c(O)c(Cl)c3)nc2c1N[C@H]1CC[C@H](CN(C)C)CC1
Procedure, shortened: as §1

[14] = compound: CC(C)(C)Cn1c(N)nc2ccc(-c3[nH]c(C(C)(C)C)nc3-c3ccc(F)cc3)nc21 [ralimetinib]
Procedure, shortened: as §1

[15] = compound: CC(C)(O)CC(=O)NCCn1ccc2ncnc(Nc3ccc(Oc4cccc(C(F)(F)F)c4)c(Cl)c3)c21
Procedure, shortened: as §1

[16] = compound: CC(C)C1=C2N=C(C=C(N2N=C1)NCC3=CC=CC=C3)NCCCCCCN
Procedure, shortened: as §1

[17] = compound: CC(C)C[C@@H](C=O)NC(=O)[C@H](CC(C)C)NC(=O)[C@H](CC(C)C)NC(=O)OCc1ccccc1
Procedure, shortened: as §1

[18] = compound: CC(C)N(C[C@H]1O[C@@H](n2cnc3c(N)ncnc32)[C@H](O)[C@@H]1O)[C@H]1C[C@@H](CCc2nc3cc(C(C)(C)C)ccc3[nH]2)C1 [pinometostat]
Procedure, shortened: as §1

[19] = compound: CC1=C(C(CC(=O)N1)C2=CC=C(C=C2)C(F)(F)F)C(=O)NC3=C(C=C4C(=C3)C=NN4)F
Procedure, shortened: as §1

[20] = compound: CC1=C(C2=C(C=C1)C(=O)C3=CC=CC=C3N2CCCN)C
Procedure, shortened: as §1

Measured: log2 fold change

RAB9A (UniProt P51151)
inactive: [1] 0.037 | [2] 0.05 | [3] 0.017 | [4] 0.016 | [5] 0.046 | [6] -0.022 | [7] -0.005 | [8] -0.01 | [9] 0.017 | [10] 0.056 | [11] 0.018 | [12] 0.018 | [13] -0.001 | [14] -0.001 | [15] -0.014 | [16] -0.126 | [17] -0.008 | [18] -0.027 | [19] -0.021 | [20] 0.06

SFXN5 (UniProt Q8TD22)
UniProt Q8TD22, sequence (Q8TD22 whole entry, looked up): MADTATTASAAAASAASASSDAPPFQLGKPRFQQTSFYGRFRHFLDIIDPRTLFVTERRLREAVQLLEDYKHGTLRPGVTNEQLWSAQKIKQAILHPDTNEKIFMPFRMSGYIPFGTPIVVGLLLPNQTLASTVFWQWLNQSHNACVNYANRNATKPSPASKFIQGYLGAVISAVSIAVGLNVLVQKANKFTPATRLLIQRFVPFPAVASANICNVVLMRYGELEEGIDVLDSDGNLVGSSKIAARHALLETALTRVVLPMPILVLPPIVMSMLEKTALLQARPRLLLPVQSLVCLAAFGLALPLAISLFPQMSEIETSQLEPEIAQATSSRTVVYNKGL
inactive: [1] -0.077 | [2] 0.09 | [3] -0.02 | [4] 0.082 | [5] -0.003 | [6] 0.023 | [7] 0.081 | [8] -0.001 | [9] -0.066 | [10] -0.045 | [11] 0.225 | [12] -0.048 | [13] -0.013 | [14] -0.001 | [15] -0.175 | [16] -0.083 | [17] 0.187 | [18] 0.03 | [19] 0.008 | [20] 0.09

RNPS1 (UniProt Q15287)
UniProt Q15287, sequence (Q15287 whole entry, looked up): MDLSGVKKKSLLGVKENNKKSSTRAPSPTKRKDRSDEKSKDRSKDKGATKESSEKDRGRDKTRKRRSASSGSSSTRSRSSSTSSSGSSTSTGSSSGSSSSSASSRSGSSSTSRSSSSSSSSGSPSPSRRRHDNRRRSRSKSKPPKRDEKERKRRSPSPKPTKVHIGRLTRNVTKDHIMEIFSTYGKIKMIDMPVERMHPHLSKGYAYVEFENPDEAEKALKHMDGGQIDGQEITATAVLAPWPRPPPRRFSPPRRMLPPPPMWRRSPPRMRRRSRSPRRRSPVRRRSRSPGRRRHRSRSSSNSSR
inactive: [1] 0.008 | [2] 0.194 | [3] 0.06 | [4] 0.053 | [5] 0.164 | [6] 0.013 | [7] -0.022 | [8] -0.319 | [9] 0.048 | [10] -0.118 | [11] -0.159 | [12] -0.031 | [13] -0.317 | [14] 0.128 | [15] -0.039 | [16] -0.126 | [17] 0.066 | [18] 0.08 | [19] -0.032
active: [20] -0.746

RPP25L (UniProt Q8N5L8)
UniProt Q8N5L8, sequence (Q8N5L8 whole entry, looked up): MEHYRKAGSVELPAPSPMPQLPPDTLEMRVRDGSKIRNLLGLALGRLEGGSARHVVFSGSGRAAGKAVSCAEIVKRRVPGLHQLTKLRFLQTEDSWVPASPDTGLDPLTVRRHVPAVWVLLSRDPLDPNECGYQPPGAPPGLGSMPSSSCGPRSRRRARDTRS
active: [1] 0.274 | [20] -0.288
inactive: [2] -0.004 | [3] -0.029 | [4] 0.031 | [5] -0.001 | [6] 0.041 | [7] 0.014 | [8] -0.065 | [9] 0.01 | [10] 0.01 | [11] -0.102 | [12] 0.021 | [13] -0.004 | [14] 0.049 | [15] -0.015 | [16] -0.293 | [17] 0.035 | [18] -0.002 | [19] -0.014

RBBP6 (UniProt Q7Z6E9)
UniProt Q7Z6E9, sequence (Q7Z6E9 whole entry, looked up): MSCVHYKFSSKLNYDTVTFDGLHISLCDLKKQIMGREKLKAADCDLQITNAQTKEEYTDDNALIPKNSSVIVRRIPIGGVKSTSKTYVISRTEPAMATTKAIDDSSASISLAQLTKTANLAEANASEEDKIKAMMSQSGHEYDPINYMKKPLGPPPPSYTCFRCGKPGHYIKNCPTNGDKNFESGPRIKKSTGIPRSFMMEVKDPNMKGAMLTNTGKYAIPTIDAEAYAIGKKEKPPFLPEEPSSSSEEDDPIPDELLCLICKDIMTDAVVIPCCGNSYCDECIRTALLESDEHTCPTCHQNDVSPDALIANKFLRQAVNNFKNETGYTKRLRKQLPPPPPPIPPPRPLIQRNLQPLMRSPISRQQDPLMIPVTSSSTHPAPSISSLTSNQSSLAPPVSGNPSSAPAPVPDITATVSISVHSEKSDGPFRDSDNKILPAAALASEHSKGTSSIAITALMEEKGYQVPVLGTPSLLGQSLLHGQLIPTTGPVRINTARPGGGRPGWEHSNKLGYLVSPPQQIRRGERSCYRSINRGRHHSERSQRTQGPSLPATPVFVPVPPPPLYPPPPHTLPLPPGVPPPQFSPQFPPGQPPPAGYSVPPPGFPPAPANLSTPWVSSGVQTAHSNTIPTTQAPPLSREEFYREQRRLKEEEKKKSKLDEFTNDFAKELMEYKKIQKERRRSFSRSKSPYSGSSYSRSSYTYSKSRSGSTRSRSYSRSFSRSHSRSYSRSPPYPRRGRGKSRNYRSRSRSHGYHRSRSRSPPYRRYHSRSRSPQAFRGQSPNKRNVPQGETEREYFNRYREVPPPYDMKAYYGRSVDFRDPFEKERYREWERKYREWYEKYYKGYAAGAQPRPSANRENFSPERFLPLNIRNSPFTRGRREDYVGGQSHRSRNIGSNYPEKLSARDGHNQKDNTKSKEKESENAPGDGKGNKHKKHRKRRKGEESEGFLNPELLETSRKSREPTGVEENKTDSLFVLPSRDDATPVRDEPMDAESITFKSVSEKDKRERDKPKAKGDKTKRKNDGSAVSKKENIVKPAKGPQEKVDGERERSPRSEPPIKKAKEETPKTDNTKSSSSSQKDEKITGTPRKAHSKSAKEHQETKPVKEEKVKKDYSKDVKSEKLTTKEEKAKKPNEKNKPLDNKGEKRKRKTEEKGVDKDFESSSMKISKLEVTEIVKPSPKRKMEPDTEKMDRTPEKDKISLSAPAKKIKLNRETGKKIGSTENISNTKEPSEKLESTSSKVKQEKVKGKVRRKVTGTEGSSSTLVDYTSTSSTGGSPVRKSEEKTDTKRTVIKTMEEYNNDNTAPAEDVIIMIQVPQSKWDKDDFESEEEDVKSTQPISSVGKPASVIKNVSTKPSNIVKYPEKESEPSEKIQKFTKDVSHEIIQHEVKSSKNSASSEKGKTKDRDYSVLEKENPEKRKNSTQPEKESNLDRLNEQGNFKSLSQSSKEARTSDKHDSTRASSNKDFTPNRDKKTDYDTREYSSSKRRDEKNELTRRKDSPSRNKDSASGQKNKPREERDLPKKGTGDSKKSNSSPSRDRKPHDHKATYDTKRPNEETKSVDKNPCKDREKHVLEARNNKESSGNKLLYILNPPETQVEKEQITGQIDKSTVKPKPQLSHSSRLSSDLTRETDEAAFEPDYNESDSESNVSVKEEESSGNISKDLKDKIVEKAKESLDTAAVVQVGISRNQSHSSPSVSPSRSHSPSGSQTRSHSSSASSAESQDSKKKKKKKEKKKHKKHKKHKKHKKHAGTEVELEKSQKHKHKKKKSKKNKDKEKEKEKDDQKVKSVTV
inactive: [1] -0.01 | [2] 0.005 | [3] 0.014 | [4] -0.034 | [5] -0.037 | [6] 0 | [7] 0.025 | [8] -0.005 | [9] -0.067 | [10] 0.003 | [11] -0.099 | [12] -0.082 | [13] -0.114 | [14] 0.02 | [15] 0.044 | [16] -0.089 | [17] -0.023 | [18] -0.078 | [19] -0.021 | [20] -0.022

RPS12 (UniProt P25398)
active: [20] -0.314
inactive: [1] -0.115 | [2] -0.082 | [3] -0.072 | [4] -0.001 | [5] -0.021 | [6] -0.002 | [7] 0.008 | [8] -0.02 | [9] 0.027 | [10] -0.05 | [11] -0.063 | [12] 0.036 | [13] 0.051 | [14] 0.043 | [15] 0.003 | [16] 0.036 | [17] -0.024 | [18] 0.024 | [19] 0.095

SETMAR (UniProt Q53H47)
active: [20] 0.509
inactive: [1] 0.004 | [2] -0.044 | [3] 0.046 | [4] -0.018 | [5] 0.133 | [6] -0.029 | [7] -0.01 | [8] 0.008 | [9] -0.031 | [10] -0.248 | [11] 0.093 | [12] -0.04 | [13] -0.135 | [14] -0.025 | [15] 0.047 | [16] 0.227 | [17] -0.061 | [18] 0.078 | [19] 0.012

SEC23A (UniProt Q15436)
inactive: [1] 0.026 | [2] 0.1 | [3] 0.022 | [4] -0.036 | [5] -0.024 | [6] 0.021 | [7] 0.005 | [8] -0.018 | [9] 0.019 | [10] -0.019 | [11] 0.06 | [12] 0 | [13] 0.077 | [14] 0.026 | [15] -0.123 | [16] -0.014 | [17] -0.006 | [18] -0.004 | [19] 0.024 | [20] 0.121

SCAF11 (UniProt Q99590)
UniProt Q99590, sequence (Q99590 whole entry, looked up): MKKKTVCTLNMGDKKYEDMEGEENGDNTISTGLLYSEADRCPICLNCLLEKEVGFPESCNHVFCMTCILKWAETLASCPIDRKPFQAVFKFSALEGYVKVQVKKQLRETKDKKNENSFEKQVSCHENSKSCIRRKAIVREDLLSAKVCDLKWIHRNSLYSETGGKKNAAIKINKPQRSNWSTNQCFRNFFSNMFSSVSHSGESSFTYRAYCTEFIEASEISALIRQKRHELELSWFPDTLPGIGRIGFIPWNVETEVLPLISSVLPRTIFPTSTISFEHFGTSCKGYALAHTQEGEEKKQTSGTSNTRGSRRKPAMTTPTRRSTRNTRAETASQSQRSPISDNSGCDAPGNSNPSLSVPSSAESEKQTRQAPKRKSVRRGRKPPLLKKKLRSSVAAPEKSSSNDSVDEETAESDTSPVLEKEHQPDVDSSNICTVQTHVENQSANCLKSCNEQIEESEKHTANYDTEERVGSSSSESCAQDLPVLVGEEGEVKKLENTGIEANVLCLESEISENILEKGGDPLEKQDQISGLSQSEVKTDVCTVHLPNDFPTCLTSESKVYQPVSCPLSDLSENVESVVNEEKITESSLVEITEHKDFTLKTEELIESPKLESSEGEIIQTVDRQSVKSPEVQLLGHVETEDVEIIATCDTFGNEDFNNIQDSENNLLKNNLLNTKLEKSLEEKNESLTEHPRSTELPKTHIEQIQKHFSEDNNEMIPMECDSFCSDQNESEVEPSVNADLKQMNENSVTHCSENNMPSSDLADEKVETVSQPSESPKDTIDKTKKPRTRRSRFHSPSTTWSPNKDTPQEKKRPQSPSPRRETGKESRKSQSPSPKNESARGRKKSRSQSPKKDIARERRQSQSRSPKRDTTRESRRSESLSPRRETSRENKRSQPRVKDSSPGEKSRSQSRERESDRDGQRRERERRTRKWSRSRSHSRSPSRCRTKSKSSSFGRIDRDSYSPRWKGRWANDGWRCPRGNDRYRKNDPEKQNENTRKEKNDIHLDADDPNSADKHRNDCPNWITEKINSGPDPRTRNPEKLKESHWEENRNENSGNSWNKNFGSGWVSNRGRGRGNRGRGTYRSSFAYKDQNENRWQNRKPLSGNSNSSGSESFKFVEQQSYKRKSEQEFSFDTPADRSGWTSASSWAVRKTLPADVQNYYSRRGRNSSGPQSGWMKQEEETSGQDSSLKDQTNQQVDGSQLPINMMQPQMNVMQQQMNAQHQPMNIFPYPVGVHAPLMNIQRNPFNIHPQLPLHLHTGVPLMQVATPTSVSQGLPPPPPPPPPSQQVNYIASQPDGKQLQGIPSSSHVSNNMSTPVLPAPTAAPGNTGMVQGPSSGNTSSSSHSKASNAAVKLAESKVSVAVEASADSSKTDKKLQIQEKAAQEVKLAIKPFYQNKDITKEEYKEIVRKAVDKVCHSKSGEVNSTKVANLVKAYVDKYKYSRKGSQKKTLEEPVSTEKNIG
active: [13] 0.714
inactive: [1] -0.074 | [2] -0.09 | [3] -0.16 | [4] 0.03 | [5] -0.134 | [6] -0.076 | [7] -0.014 | [8] -0.068 | [9] 0.125 | [10] -0.035 | [11] 0.076 | [12] 0.099 | [14] 0.166 | [15] -0.084 | [16] 0.134 | [17] 0.213 | [18] 0.157 | [19] -0.036 | [20] 0.112

ROCK1 (UniProt Q13464)
active: [19] 0.249
inactive: [1] 0.049 | [2] -0.025 | [3] 0.042 | [4] -0.007 | [5] 0.199 | [6] 0.027 | [7] -0.007 | [8] -0.018 | [9] 0.032 | [10] 0.205 | [11] -0.019 | [12] 0.013 | [13] 0.015 | [14] 0.031 | [15] -0.079 | [16] -0.026 | [17] 0.012 | [18] 0.027 | [20] -0.013

SDCBP (UniProt O00560)
UniProt O00560, sequence (O00560 whole entry, looked up): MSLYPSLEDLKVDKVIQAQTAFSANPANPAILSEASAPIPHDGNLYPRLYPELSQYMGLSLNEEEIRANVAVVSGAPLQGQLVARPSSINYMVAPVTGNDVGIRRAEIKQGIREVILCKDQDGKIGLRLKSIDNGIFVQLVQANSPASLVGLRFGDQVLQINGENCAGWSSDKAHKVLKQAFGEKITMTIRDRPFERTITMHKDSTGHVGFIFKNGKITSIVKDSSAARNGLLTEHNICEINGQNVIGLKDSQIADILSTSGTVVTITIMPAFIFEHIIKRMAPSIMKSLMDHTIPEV
inactive: [1] -0.048 | [2] -0.1 | [3] -0.058 | [4] 0.047 | [5] -0.036 | [6] -0.008 | [7] 0.034 | [8] 0.002 | [9] -0.021 | [10] -0.045 | [11] 0.021 | [12] 0.139 | [13] -0.02 | [14] -0.036 | [15] -0.064 | [17] 0.181 | [18] 0.057 | [19] 0.073 | [20] -0.007
active: [16] -0.671

SESN2 (UniProt P58004)
inactive: [1] 0.154 | [2] 0.108 | [3] -0.039 | [4] -0.003 | [5] 0.016 | [6] 0.007 | [7] -0.009 | [8] -0.008 | [9] -0.041 | [10] -0.109 | [11] -0.143 | [12] 0.034 | [13] 0 | [14] 0.21 | [15] -0.049 | [16] -0.407 | [17] 0.055 | [18] 0.081 | [19] 0.041 | [20] -0.017

SIDT2 isoform 2 (UniProt Q8NBJ9)
inactive: [1] 0.007 | [2] 0.026 | [3] -0.027 | [4] 0.004 | [5] 0.042 | [6] 0.087 | [7] -0.053 | [8] 0.038 | [9] 0.002 | [10] 0.053 | [11] -0.017 | [12] 0.123 | [13] -0.039 | [14] -0.143 | [15] -0.021 | [17] 0 | [18] 0.271 | [19] 0.009 | [20] 0.005
active: [16] -0.353

SH3GL1 (UniProt Q99961)
UniProt Q99961, sequence (Q99961 whole entry, looked up): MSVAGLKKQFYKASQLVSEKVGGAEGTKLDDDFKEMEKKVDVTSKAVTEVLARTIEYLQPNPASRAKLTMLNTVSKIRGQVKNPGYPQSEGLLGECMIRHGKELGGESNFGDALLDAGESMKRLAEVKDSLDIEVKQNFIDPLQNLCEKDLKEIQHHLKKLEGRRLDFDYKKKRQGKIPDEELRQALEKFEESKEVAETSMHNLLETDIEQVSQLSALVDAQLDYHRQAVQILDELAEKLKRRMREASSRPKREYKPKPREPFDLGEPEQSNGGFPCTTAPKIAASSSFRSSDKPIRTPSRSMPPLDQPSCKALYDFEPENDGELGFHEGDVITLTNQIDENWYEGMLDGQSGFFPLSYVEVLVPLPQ
inactive: [1] 0.024 | [2] 0.068 | [3] 0.013 | [4] 0.003 | [5] 0.058 | [6] 0.022 | [7] 0.019 | [8] 0.004 | [9] -0.047 | [10] -0.045 | [11] -0.09 | [12] -0.021 | [13] -0.059 | [14] 0.052 | [15] -0.097 | [16] -0.238 | [17] 0.013 | [18] 0.032 | [19] 0.018 | [20] 0.037

RHOXF2 (UniProt Q9BQY4)
UniProt Q9BQY4, sequence (Q9BQY4 whole entry, looked up): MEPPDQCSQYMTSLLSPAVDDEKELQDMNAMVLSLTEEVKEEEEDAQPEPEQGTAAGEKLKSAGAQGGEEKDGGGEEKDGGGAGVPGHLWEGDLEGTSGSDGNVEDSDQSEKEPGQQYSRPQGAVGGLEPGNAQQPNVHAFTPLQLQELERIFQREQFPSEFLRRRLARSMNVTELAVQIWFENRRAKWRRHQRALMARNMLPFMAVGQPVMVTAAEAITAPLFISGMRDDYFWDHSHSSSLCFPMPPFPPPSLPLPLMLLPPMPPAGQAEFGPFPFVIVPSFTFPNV
inactive: [1] -0.067 | [2] -0.137 | [3] -0.002 | [4] 0.003 | [5] -0.06 | [6] 0.054 | [7] 0.06 | [8] -0.026 | [9] 0.036 | [10] 0.011 | [11] 0.012 | [12] 0.003 | [13] 0.002 | [14] 0.051 | [15] -0.031 | [16] -0.03 | [17] 0.027 | [18] -0.037 | [19] 0.027 | [20] -0.007
